# Several values for one entry are separate records, joined by “and”; a condition that tells them apart may be missing. Equal entries are not always repeated. Structures can show the parent of a compound that is named as a salt.
# How the values were obtained:
# Assay in all cases: cell viability relative to vehicle control; higher = less cytotoxic
# Details in all cases: 10 µM
# K562 = test system: K562
# Summary of the method: (§1)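 Mutant clones made by CRISPR editing and their isogenic wild-type counterparts, from four leukaemia lines, were exposed to a single 10 µM dose of each library compound for 48 h. The supernatant was then removed and CellTiter-Glo luminescence was read. Viability was reported as percent of the on-plate vehicle control.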
# MARIMO = test system: MARIMO
# Summary of the method: as §1
# MOLM14 = test system: MOLM14
# Summary of the method: as §1
# OCI-AML2 = test system: OCI-AML2
# Summary of the method: as §1
SMILES,cell viability (K562; SRSF2 genotype: SRSF2 P95H/wt),cell viability (K562; SRSF2 genotype: SRSF2 wt/wt) [%],cell viability (MARIMO; SRSF2 genotype: SRSF2 P95H/wt) [%],cell viability (MARIMO; SRSF2 genotype: SRSF2 wt/wt) [%],cell viability (MOLM14; SRSF2 genotype: SRSF2 P95H/wt) [%],cell viability (MOLM14; SRSF2 genotype: SRSF2 wt/wt) [%],cell viability (OCI-AML2; SRSF2 genotype: P95H/wt) [%],cell viability (OCI-AML2; SRSF2 genotype: wt/wt) [%]
Nc1ncnc2c1ncn2[C@@H]1O[C@H](CO)C[C@H]1O [Cordycepin],94.3% and 102%,89.3,90.4,99,102,102,94.1,112
O=C(C[S+]([O-])Cc1ccco1)NC/C=C\COc1cc(CN2CCCCC2)ccn1 (stereo not drawn) [Lafutidine],104% and 105%,102,104,104,96.9,101,105,108
"CCOC(=O)C1=C(C)NC(C)=C(C(=O)OCC)C1c1ccccc1/C=C/C(=O)OC(C)(C)C [Lacidipine (Lacipil, Motens)]",51% and 64.8%,53.2,53.8,40.3,49.7,39.8,44,42.9
O=c1c(O)c(-c2ccc(O)c(O)c2)oc2cc(O)ccc12 [Fisetin (Fustel)],102% and 108%,105,104,100,86.8,103,102,95.1
O=C(/C=C/c1ccc(O)c(O)c1)c1ccc(O)cc1O [Butein],62% and 61%,76.8,52.6,64.7,52.4,47.8,84.1,77.8
COc1cc2c(cc1OC)-c1c(C)c3ccc(OC)c(OC)c3c[n+]1CC2 [Dehydrocorydalin],88.3% and 96%,90.6,94,96,94.8,95.6,79.8,84.1
O=C(C=Cc1ccccc1)NC(NC(=S)Nc1ccc(Cl)cc1)C(Cl)(Cl)Cl (stereo not drawn),81.5% and 86.5%,86.9,102,104,90.4,96,99.1,100
COC(=O)N[C@H](C(=O)N1CC2(CC2)C[C@H]1c1nc(-c2ccc3c(c2)C(F)(F)c2cc(-c4ccc5[nH]c([C@@H]6[C@H]7CC[C@H](C7)N6C(=O)[C@@H](NC(=O)OC)C(C)C)nc5c4)ccc2-3)c[nH]1)C(C)C [Ledipasvir (GS5885)],84.9% and 87.8%,84.3,86.4,90.2,73.7,84.3,87.9,91.8
C[C@@H]1COCCN1c1cc(C2(S(C)(=O)=O)CC2)nc(-c2cccc3[nH]ccc23)n1,8.63% and 11.6%,8.6,20.2,18,22.2,7.72,16.2,18.7
CC(C)[N+]1(C)[C@@H]2CC[C@H]1C[C@@H](OC(=O)C(CO)c1ccccc1)C2 (stereo partly drawn) [Ipratropium bromide],113% and 109%,105,99.5,105,99.8,105,99.1,118
Nc1nc2c(ncn2[C@@H]2O[C@H](CO)[C@@H](O)[C@H]2O)c(=O)[nH]1 [Guanosine],87.3% and 93.1%,93.2,88.2,103,92.5,99.8,103,97.5
C/C(=C\C(=O)Nc1ccccc1C(=O)O)c1ccc2ccccc2c1,101% and 90.8%,106,84.3,98.2,88.5,92.8,95.1,93.6
COc1cccc2cc(-c3nc([C@H]4CC[C@H](C(=O)O)CC4)n4ncnc(N)c34)[nH]c12,36.1% and 37%,32.9,51.5,47.1,29.4,24.9,26.5,27.5
Nc1ccc(O)cc1 [4-Aminophenol],63.2% and 50.9%,83.5,45.6,50,12.1,23.2,3.01,12
N#CCC1(n2cc(-c3ncnc4[nH]ccc34)cn2)CN(C2CCN(C(=O)c3ccnc(C(F)(F)F)c3F)CC2)C1,99.3% and 104%,107,97.5,101,97.6,102,108,110
COc1ccc(-c2cc(=O)c3c(O)cc(O)cc3o2)cc1O [Diosmetin (Luteolin 4-methyl ether)],86.7% and 96.9%,83.9,105,121,50.9,53.6,81,74.6
CC(C)(O)C1CCC(C)(C2C(O)CC3(C)C4CC(OC5OC(CO)C(O)C(O)C5O)C5C(C)(C)C(OC6OCC(O)C(O)C6O)CCC56CC46CCC23C)O1 (stereo not drawn) [Astragaloside A],104% and 103%,99.1,109,111,106,107,97.2,103
N=C1CCCN1Cc1[nH]c(=O)[nH]c(=O)c1Cl [Tipiracil hydrochloride],101% and 109%,104,109,112,110,105,102,94.7
NCCCCCN [Cadaverine],104% and 94%,99.5,100,101,95.9,101,97.1,97.7
OC[C@H]1O[C@H](OC[C@H]2O[C@H](O[C@]3(CO)O[C@H](CO)[C@@H](O)[C@@H]3O)[C@H](O)[C@@H](O)[C@@H]2O)[C@H](O)[C@@H](O)[C@H]1O [D-(+)-Raffinose pentahydrate],114% and 103%,118,104,103,112,113,104,103
CCn1c(-c2nonc2N)nc2c(C#CC(C)(C)O)ncc(OC[C@H]3CCCNC3)c21,87.1% and 95.7%,79.5,73,72.3,59.2,47.1,53.9,57.1
